Source: PubChem BioAssay (NCI)
The panel holds about 83,000 compounds, 20% with a hit somewhere; the sample as a whole holds those more often.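 Single-concentration screen, 48 h exposure, 96-well plates. Endpoint: percent growth. Below 10 = active.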 A number with no mark means an inactive call. Calls of active or inactive are those of the source.

tested on: U251 CNS; experiment: NCI-60 one-dose screen, 48 h (100 = growth as untreated, 0 = no growth, -100 = all killed); details: 10 µM
Method: Growth inhibition of the U251 human tumor cell line is measured as a screen for anti-cancer activity. Cells are grown in 96 well plates and exposed to the test compound for 48 hours. Compounds are tested at a single concentration, which is 10^-5 M for most compounds. The reported endpoint is percent growth (GI% or GIPRCNT), where numbers from 0 - 100% represent growth inhibition, and numbers from -100% - 0 represent cell death. For example, a value of 40 represents 60% growth inhibition. A value of 0 means no net growth occurred over the course of the experiment. A value of -40 indicates 40% of cells at the beginning of the experiment died by the end of the experiment. A value of -100 means all cells are dead at the end of the experiment.
NCI-60 Human Tumor Cell Lines Screen was performed using the standard one-dose NCI protocol, which is described in more detail at https://dtp.cancer.gov/discovery_development/nci-60/default.htm.
Compounds with GIPRCNT values below 10 were considered active. Activity score was based on GIPRCNT using the following formula: […]
Score is 0 for GIPRCNT values of 100 or above, 50 for GIPRCNT values of 0, and 100 for GIPRCNT values of -100.

Compound | growth
CC(CN(C)C)Oc1ccc(OC(C)CN(C)C)c2c1C(=O)c1ccccc1C2=O (stereo not given) | 30.1%
Clc1ccc2c(c1)C(N1CCNCC1)=Nc1ccccc1O2 | 41.7%
CCOC(=O)c1cc(C(=O)c2ccc(F)cc2F)n2ccccc12 | 79.4%
CC(=O)[C@H]1CC[C@]2(C)[C@@H]1CC[C@@H]1[C@@]3(C)CC(CCC#N)(CCC#N)C(=O)C(C)(C)[C@@H]3CC[C@]12C | 102%
NC(N)=N/N=C(\N=Nc1ccccc1)c1ccc(Cl)cc1 | 36.3%
COc1ccc(Cc2cnc(N)nc2N)cc1OC | 97.1%
Cn1cnc([N+](=O)[O-])c1/C=C1\Oc2ccc(Br)cc2C1=O | 101%
NC(CSC(c1ccccc1)(c1ccccc1)c1cccc2ccccc12)C(=O)O (stereo not given) | 93%
CC(=O)Oc1cc(OC(C)=O)c2ccccc2c1OC(C)=O | 94%
CCN(CC)CCCOc1cccc2c1C(=O)c1cccc(OCCCN(CC)CC)c1C2=O | 31.2%
COc1ccc(-c2cc(-c3ccccc3)nc(SCCCC(=O)NO)n2)cc1 | -24.5% (active)
CN(C)CCOc1cccc(-c2nc3sccn3c2-c2ccnc(S(C)(=O)=O)n2)c1 | 90%
CCCN1CN2C(=O)N3CN(CCC)CN4C(=S)N(C1)C2C34 (stereo not given) | 97.3%
Nc1ncc(-c2cnn(C3CCNCC3)c2)cc1-c1nc2ccccc2o1 | 13.1%
N#Cc1ccc(C(=O)CSc2nccc(Nc3ccc(C(=O)O)cc3)n2)cc1 | 106%
COc1ccc2cc(-c3nc4ccccc4s3)c(Cl)nc2c1OC | 107%
CCCc1cn(CC(=O)Nc2nc3ccccc3s2)nn1 | 97.8%
CS(=O)(=O)c1nccc(-c2c(-c3ccc(OCCc4ccccc4)cc3)nc3sccn23)n1 | 95.9%
CCN(CC)CCOc1cccc2c1C(=O)c1cccc(OCCN(CC)CC)c1C2=O | 24.8%
O=[N+]([O-])c1cccc(/C=N/NC(=S)NC23CC4CC(CC(C4)C2)C3)c1 | 68.1%

Compound | growth
COc1cc(/C=C/c2cc(/C=C/c3ccc(O)c(OC)c3)[nH]c(=O)n2)ccc1O | 55.6%
O=C(CC(CC(=O)c1ccccc1)c1ccccc1O)c1ccccc1 | 92%
CCCC1(CN2c3ccccc3Sc3ccc(Cl)cc32)CCN(CC)C1 (stereo not given) | -92% (active)
CC(=O)OC1C=CC(OC(C)=O)O1 (stereo not given) | 88.6%
COC(=O)c1cc2oc(/C=C3/SC(=S)N(N)C3=O)cc2n1Cc1ccccc1 | 45.3%
C=CCNCCN1C(=O)c2ccc3c4c(ccc(c24)C1=O)C(=O)N(CCNCC=C)C3=O | -89.4% (active)
C=C/C(C)=C/C[C@]1(C)[C@H](C)[C@@H](OC(=O)CCC)[C@H](O)[C@@]23C(=C[C@H](OC)C[C@@H]12)[C@@H](OC(=O)CCC)O[C@H]3OC(C)=O | -22% (active)
CN(C)c1ccc(/C=N/NC(=O)c2cccc3ccccc23)c(Cl)c1 | 23.9%
C[n+]1c2ccccc2nc2ccccc21 | 4.11% (active)
CC(C)N(CCOc1cccc(-c2nc3sccn3c2-c2ccnc(S(C)(=O)=O)n2)c1)C(C)C | 83.8%
Nc1ccn(Cc2nnc(CCC(=O)c3nc4ccccc4[nH]3)o2)c(=O)n1 | 85.6%
N#CCc1csc(Cc2ccccc2)n1 | 103%
COc1cc(C2CC(c3cc(Cl)c(C)cc3O)=NN2c2ccc(S(N)(=O)=O)cc2)cc(OC)c1OC (stereo not given) | 16.9%
COc1cc(/C=C/c2cc(/C=C/c3ccc(O)c(OC)c3)n(C(=O)Nc3ccccc3Cl)n2)ccc1O | 2.33% (active)
CCNCC(=O)Nc1ccc(C(=O)OCC)cc1 | 97.7%
COc1cc(-c2nn(-c3cccc(NC(=O)NCCNS(=O)(=O)c4ccc(Cl)cc4)c3)cc2-c2ccncc2)ccc1Cl | -0.109% (active)
COc1cc(C2C(C#N)=C(N)Oc3cc(O)ccc32)cc(OC)c1OC (stereo not given) | 11.1%
CS(=O)(=O)c1nccc(-c2c(-c3cccc(OCCN4CCOCC4)c3)nc3sccn23)n1 | 86.6%
CC(=O)N[C@H](C(=O)N[C@@H](CCCNC(=N)N)C(=O)N[C@@H](CCCCN)C(=O)N[C@@H](CCCNC(=N)N)C(=O)N[C@]1(C)CCCCCC/C=C\CCC[C@@](C)(C(=O)N[C@@H](CCCNC(=N)N)C(=O)N[C@@H](CCC(=O)O)C(=O)N[C@@H](CC(C)C)C(=O)N[C@H](C(=O)N[C@@H](CCC(=O)O)C(N)=O)C(C)C)NC(=O)[C@H](CCC(N)=O)NC(=O)[C@H](CC(C)C)NC(=O)[C@H](CC(C)C)NC(=O)[C@H](CCCNC(=N)N)NC(=O)[C@H](CCCNC(=N)N)NC(=O)[C@H](CC(C)C)NC1=O)C(C)C | -40.9% (active)
CC(=O)[C@@]12O[C@](C)(c3ccccc3)O[C@@H]1CC1C3CCC4=CC(=O)CC[C@]4(C)C3CC[C@@]12C (stereo not given in full) | 72.3%
